Shown are actives, neighbours in structure and some others; about 4% of the full set was active somewhere.
KKLEB tox = CF airway cell cytotoxicity counter-screen. KKLEB CF airway cells viability, ATPlite luminescence, overnight; stronger effect = lower value; cells stimulated with P. aeruginosa culture filtrate. activity change (cytotoxicity), % at 5 µM. 360,000 tested, 0.36% active;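 active = corrected activity change at or below -50% at 5 µM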
TROY NFkB inh = TROY signaling inhibition; Q293 LMP1-TROYcd NF-kB luciferase reporter, 4 h; inhibition, % at 10 µM; 360,000 tested, 0.98% active;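 active = compounds whose plate-normalised and pattern-corrected inhibition of the luciferase reporter signal at the single screening dose is 50% or more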
TWEAK-Fn14 inh = TWEAK-Fn14 signaling inhibition; TWEAK-stimulated Fn14 reporter cells, luciferase luminescence, 8 h; inhibition, % at 10 µM; 360,000 tested, 2% active; AID 1159606; in the data active = inhibition above about 50%
HIF-2a inh = HIF-2a inhibition. 786-0 RCC cells HIF-2a reporter, luciferase luminescence, overnight. inhibition, % at 18.8 µM. 360,000 tested, 0.72% active. AID 624352;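 active = inhibition of the luminescence signal of 40% or more relative to plate controls, in a single-dose primary screen at 18.75 µM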
CF NFkB block = blocks PAF-induced NF-kB reporter in cystic fibrosis cells | 360,000 tested, 0.86% active | KKLEB NF-kB-GFP reporter, GFP fluorescence overnight | inhibition, % at 5 µM | AID 588850;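 active = at least 50% inhibition at 5 µM, scaled per plate between neutral and stimulator controls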;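 also: PAF is a Pseudomonas aeruginosa culture filtrate used as stimulus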
Peg3 prom inh = Peg3 promoter activity inhibition | HeLa PEG-Prom luciferase reporter, luminescence, overnight | inhibition, % at 20 µM | 360,000 tested, 1.7% active;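 active = inhibition of at least 50% at 20 µM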
A number is an active result; – = inactive; · = no result given.

SMILES	KKLEB tox	TROY NFkB inh	TWEAK-Fn14 inh	HIF-2a inh	CF NFkB block	Peg3 prom inh
Cc1ccc2nc(Cl)c(/C=N/NC(=O)c3ccccc3O)cc2c1	–	52	–	–	–	–
COCC(C)n1c(C)cc(C(=O)COC(=O)c2c(C)nn(-c3ccccc3)c2C)c1C (centres undefined)	–	–	–	–	–	–
COC(=O)c1ccccc1NC(=S)NC(=O)c1ccc2ccccc2c1	–	–	–	–	–	–
CC(=O)c1cccc(NC(=O)COC(=O)COc2c(Cl)cc(Cl)c3ccc(C)nc23)c1	–	–	63.1	–	–	–
COc1ccc(C2Nc3ccccc3C(=O)N2NS(=O)(=O)c2ccccc2)cc1OC (centres undefined)	–	–	–	–	–	–
CC1CC(CCN)(c2ccccc2)C(C)CN1C (centres undefined)	–	–	–	–	–	–
COc1cccc(CN(C)C(=O)c2cccc(NC(=O)CC3SC(N4CCCCC4)=NC3=O)c2)c1OC (centres undefined)	–	–	–	–	–	–
N#C/C(=N\Nc1cccc([N+](=O)[O-])c1)C(=O)c1ccc(Br)cc1	-55	–	52	–	51	–
O=S(=O)(c1cc(F)ccc1F)N1CCN2CCCC2C1 (centres undefined)	–	–	–	–	–	–
CCCN(CCC)CCNC(=O)c1cc2c(-c3ccc(Cl)cc3)nn(C)c2s1	–	–	–	–	–	76.3
O=C1Nc2ccccc2/C1=N\N=C\C1=C(N2CCOCC2)C(=C\c2ccccc2)/CC1	–	–	–	–	–	77
CN(C)CCCN(C(=O)c1cc(-c2cccs2)nc2ccccc12)c1nc2c(F)cccc2s1	–	–	–	–	–	70.8
Cc1csc(NC(=O)CSc2nccn2C)n1	–	–	–	–	–	–
COc1ccc(N(Cc2cc3cccc(C)c3[nH]c2=O)C(=O)C2CCCO2)cc1 (centres undefined)	–	–	–	–	–	–
CCN(CC)C(=O)CSc1nc(-c2ccc(C)cc2)nc2c1COC(C)(C)C2	–	58	58	–	–	–
CC(=O)Nc1ccccc1OCCCN1CCC(C(O)(c2ccccc2)c2ccccc2)CC1	·	–	–	–	·	·
Cc1ccc(S(=O)(=O)N(CCCO)CC(O)CON=C2c3ccccc3-c3ccccc32)cc1 (centres undefined)	–	–	56	–	–	52
O=C(/C=C/c1ccc(Cl)cc1Cl)Nc1cccc(S(=O)(=O)NC2=NCCC2)c1	-58	–	–	–	–	–
N#C/C(=C\Nc1ccc2c(c1)OCCO2)c1nc2ccccc2[nH]1	–	66	61	–	–	–
O=S(=O)(Nc1nc2ccccc2nc1Nc1ccc(N2CCOCC2)cc1)c1cc(Cl)ccc1Cl	–	61.4	80.1	–	–	–
CCCC(=O)O[C@]1(C(=O)COC(C)=O)CC[C@H]2[C@@H]3C[C@H](F)C4=CC(=O)C=C[C@]4(C)[C@@]3(F)[C@@H](O)C[C@@]21C	–	–	–	–	63	–
CC(=O)c1c(C)[nH]c(C(=O)Nc2ccc(Cl)c(S(=O)(=O)N(C)C)c2)c1C	–	–	–	–	–	–
NS(=O)(=O)c1cccc(NC(=O)CCCC2CCCCC2)c1	–	–	–	–	–	–
NS(=O)(=O)c1ccc(CCNC(=O)CN2C(=O)NC(c3ccccc3)(c3ccccc3)C2=O)cc1	–	–	–	–	–	–
COc1ccc(Nc2ncc(C(=O)N3CCN(Cc4ccccc4)CC3)c3ccccc23)cc1	–	–	96	–	–	–
SMILES	KKLEB tox	TROY NFkB inh	TWEAK-Fn14 inh	HIF-2a inh	CF NFkB block	Peg3 prom inh
Cc1ccccc1NC(=O)CN1CCN(C(=O)c2ccco2)CC1	–	–	–	–	–	53
O=C(CCl)Nc1ccc(N=Nc2ccccc2)cc1	–	–	–	–	–	107.0
CC(C(=O)Nc1cccc([N+](=O)[O-])c1)[n+]1ccccc1 (centres undefined)	–	–	–	–	–	–
Cc1occc1C(=O)N/N=C/c1ccc2c(c1)OCO2	–	–	64	–	–	–
COc1cccc(/C=N/NC(=O)C(=O)Nc2ccccc2OC(F)(F)C(F)F)c1	–	–	–	–	–	–
CCC(=O)Nc1c(S(=O)(=O)c2ccc(C)cc2)c2nc3ccccc3nc2n1C(C)c1ccccc1 (centres undefined)	–	–	–	–	–	–
O=C(Nc1cccc(Cl)c1Cl)c1csc([C@@H]2O[C@H](CO)[C@H](O)[C@H](O)[C@H]2O)n1	–	–	–	–	–	–
c1ccc(OCCOCCOc2ccccc2)cc1	–	–	–	–	–	–
CC(=O)c1cccc(NC(=O)CN(c2ccc(C)cc2)S(=O)(=O)c2cccc3nonc23)c1	–	–	–	–	–	–
CCOC(=O)c1ccc(NC(=O)Cn2nc(C)c3ccccc3c2=O)cc1	–	–	–	–	–	–
CS(=O)(=O)c1ccc(NC(=O)c2cccc(-n3cnnn3)c2)cc1	–	–	–	–	–	–
Cc1cc(/C=C2\Cc3ccccc3C2=O)c(C)n1-c1ccccc1	–	–	53.9	43.9	–	–
COC(=O)C1=C(C)N(Cc2ccccc2)C(=NCCc2cccnc2)N[C@H]1c1ccccc1	–	–	–	–	–	–
O=S(=O)(Nc1ccc(N2CCCCC2)cc1)c1ccccc1F	–	–	–	–	–	–
CCOC(=O)N1CCN(c2ncnc3c2[nH]c2ccc(OC)cc23)CC1	–	–	–	–	–	–
CN=C(Nc1ccc(Cl)cc1)c1cccc(C(F)(F)F)c1	–	–	–	–	–	–
CCCCC(=O)NC(c1ccccc1Cl)c1c(O)ccc2ccccc12 (centres undefined)	–	–	–	–	–	–
O=c1[nH]c(C2CCN(S(=O)(=O)c3ccc4c(c3)OCCO4)CC2)nc2c1nnn2Cc1cccc(F)c1	–	–	–	–	–	–
CCCc1ccc2oc(C(=O)N(C)Cc3ccn[nH]3)c(C)c2c1	–	–	–	–	–	–
CC(C)OC(=O)/C(=C/c1ccco1)c1ccccc1	–	–	–	–	–	–
Fc1ccccc1C1c2[nH]c3ccccc3c2CCN1Cc1ccoc1 (centres undefined)	–	–	–	–	–	–
O=C(NCC(=O)N1CCN(c2ccc([N+](=O)[O-])cc2)CC1)c1ccco1	–	–	–	–	–	–
Cc1ccsc1C(=O)N/N=C/c1ccc2c(c1)OCO2	–	–	55	–	–	–
COc1ccc(-c2csc(NC(=O)C3CCN(c4ncnc5sc(C)c(C)c45)CC3)n2)cc1OC	–	70	102	–	–	–
Cc1cnc(NC(=O)C2COc3ccccc3O2)s1 (centres undefined)	–	60	95	–	–	–
CCC(C)Sc1nc2c(c(=O)[nH]1)C(c1cccs1)C1=C(CCCC1=O)N2 (centres undefined)	–	–	–	–	–	55
O=C1C(C=NCCCN2CCOCC2)=C(O)c2ccccc21	–	58	–	–	–	–
CCOc1ccccc1-n1c(SCC(=O)Nc2ccccc2C(=O)O)nc2ccccc2c1=O	–	78	92	–	–	–
CCC(=O)Oc1oc(-c2ccccc2)nc1C=Nc1ccc(C)cc1	–	72	–	–	–	–
O=C(COc1ccc(/C=C\[N+](=O)[O-])cc1)N1CCOCC1	–	–	–	–	–	–

Screening data deposited in PubChem BioAssay by Sanford-Burnham Center for Chemical Genomics.
